{"source": "PubChem BioAssay AID720541", "about": "(National Center for Advancing Translational Sciences (NCATS), 2013)", "note": "Out of some 1,300 compounds screened, about 420 (32%) were called active. Roughly 32% stayed inconclusive and do not appear here. Calls follow the shape of the dose curve; as a rule, active = well fitted inhibition curve with a large enough effect; inconclusive = small, poorly fitted or top-dose-only effect; inactive = no such curve, though single readings can be large or run the other way. This is one part of the list. % is scaled to controls: 0 for no effect and ±100 for the full control effect; potency is read from the fitted curve at half-maximal effect.", "data": [{"target": "C-terminal-binding protein 1 (Homo sapiens) (UniProt Q13363)", "assay": "qHTS for Inhibitors of the Phosphatase Activity of Eya2: Carboxyl-terminal binding protein (CtBP) Counterscreen for Cherry-picked Compounds; also: nearly all actives have a fitted effect of over 65% in size", "conditions": "purified protein-protein binding, AlphaScreen, 3 h; series mostly up to 46.1 µM; activity change, negative = inhibition: at the top concentration", "procedure,_shortened": "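AlphaScreen using 25 nM GST-E1A with 25 nM CtBP-6xHIS; compounds at 2.5 nM–46 uM final, 2 h at room temperature, then donor/acceptor beads (20 ug/mL) for 1 h in the dark. Signal normalized to E1A peptide inhibitor (maximum inhibition) and DMSO.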", "values": [{"smiles": "Cc1ccc(O)c(C(=O)c2cnc3c(c2)c(-c2ccc(F)cc2)c(C#N)c(=O)n3C)c1", "activity change, negative = inhibition": "50.2% (inactive)"}, {"smiles": "CC1CCN(C2=C(NS(=O)(=O)c3ccc(Br)cc3)C(=O)c3ccccc3C2=O)CC1", "Potency": "5.36 µM (active)"}, {"smiles": "Cc1ccc(NC(=O)COc2ccc(S(=O)(=O)N3CCOCC3)cc2)cc1", "activity change, negative = inhibition": "1.7% (inactive)"}, {"smiles": "CCCCn1nc(C(=O)Nc2ccc3c(c2)OCO3)c2ccccc2c1=O", "Potency": "15.1 µM (active)"}, {"smiles": "COc1ccc(C(=O)/C=C/Nc2ccc(S(=O)(=O)Nc3nc(C)cc(C)n3)cc2)cc1OC", "Potency": "12 µM (active)"}, {"smiles": "COc1cc(C)c(/C=C/C(C)=C/C=C/C(C)=C/C(=O)O)c(C)c1C", "activity change, negative = inhibition": "-7.68% (inactive)"}, {"smiles": "CN(C)c1ccc(C(=C2C=CC(=[N+](C)C)C=C2)c2ccc(N(C)C)cc2)cc1", "Potency": "3.79 µM (active)"}, {"smiles": "O=S(=O)(c1ccc(Cl)cc1)N1CCOCC1", "activity change, negative = inhibition": "9.26% (inactive)"}, {"smiles": "Cc1ccccc1Nc1c(-c2ccccn2)nc2ccccn12", "Potency": "2.69 µM (active)"}, {"smiles": "O=C(Nc1cc(S(=O)(=O)N2CCOCC2)ccc1Cl)c1cc(=O)c2ccccc2o1", "activity change, negative = inhibition": "-23.2% (inactive)"}, {"smiles": "CCOc1ccc2[nH]c3nc(SCC(=O)NC4CCCC4)nnc3c2c1", "activity change, negative = inhibition": "23.6% (inactive)"}, {"smiles": "COc1ccc(OC)c(Nc2nc(-c3sc(N)nc3C)cs2)c1", "Potency": "8.49 µM (active)"}, {"smiles": "Clc1ccc(-n2nnnc2-c2cnc3ccccc3c2-c2ccccc2)cc1", "activity change, negative = inhibition": "-9.82% (inactive)"}, {"smiles": "O=C(Nc1cccc(O)c1)c1cccc(C(=O)Nc2cccc(O)c2)c1", "Potency": "8.49 µM (active)"}, {"smiles": "CCOCCCNC(=O)c1cc2sc(Cl)cc2n1CC", "activity change, negative = inhibition": "-5.54% (inactive)"}, {"smiles": "CCN(CC)c1ccc(N=Cc2cc(Br)ccc2O)cc1", "activity change, negative = inhibition": "5.98% (inactive)"}, {"smiles": "Cn1c(N)c(C(=O)CSc2nnc(NC3CCCCC3)s2)c(=O)n(C)c1=O", "activity change, negative = inhibition": "-26.8% (inactive)"}, {"smiles": "COc1cc(C(=O)Nc2cccc(NC(=O)c3cccs3)c2)cc(OC)c1OC", "activity change, negative = inhibition": "-26.5% (inactive)"}, {"smiles": "CC(C)Nc1nnc(SCC(=O)Nc2ccc3c(c2)C(=O)c2ccccc2C3=O)s1", "Potency": "5.36 µM (active)"}, {"smiles": "COc1ccccc1N1CCN(C(=O)c2ccc(-c3nc4ccccc4s3)o2)CC1", "activity change, negative = inhibition": "-28.7% (inactive)"}, {"smiles": "OC(c1ccc(Cl)cc1)c1nccc2ccccc12", "note": "(centres undefined)", "activity change, negative = inhibition": "9.19% (inactive)"}, {"smiles": "Cc1cccc2cn[nH]c12", "activity change, negative = inhibition": "3.72% (inactive)"}, {"smiles": "O=C(COc1ccccc1/C=C1/NC(=O)NC1=O)Nc1ccccc1", "activity change, negative = inhibition": "-22% (inactive)"}, {"smiles": "CNc1ccc(C=C2c3ccccc3-c3ccccc32)cc1", "Potency": "12 µM (active)"}, {"smiles": "CC1CCC2C(=O)N(c3ccc(C(=O)Oc4cccc5cccnc45)cc3)C(=O)C2C1", "note": "(centres undefined)", "Potency": "6.01 µM (active)"}, {"smiles": "CN(C)c1ccc(/C=C2\\C(=O)/C(=C/c3ccc(N(C)C)cc3)c3ccccc32)cc1", "Potency": "5.36 µM (active)"}, {"smiles": "Cc1cc(C)nc(-n2nc(C)cc2NC(=O)c2cc3ccccc3oc2=O)n1", "Potency": "4.78 µM (active)"}, {"smiles": "CC1CCCCC1NC(=O)COC(=O)c1c2c(nc3ccccc13)/C(=C\\c1ccco1)CC2", "note": "(centres undefined)", "activity change, negative = inhibition": "-25.9% (inactive)"}, {"smiles": "CNc1c(Br)cc(C(O)C2=CCc3ccccc32)cc1Br", "note": "(centres undefined)", "activity change, negative = inhibition": "-6.01% (inactive)"}, {"smiles": "COc1ccc(CCNC(=O)C(=O)NCc2cccs2)cc1OC", "activity change, negative = inhibition": "1.17% (inactive)"}, {"smiles": "Cc1cc(=O)n2nc(N3CCCC(C(=O)Nc4ccc(C)c(C)c4)C3)sc2n1", "note": "(centres undefined)", "activity change, negative = inhibition": "-39.8% (inactive)"}, {"smiles": "Oc1ccccc1-n1c(-c2ccccc2)ccc1-c1ccccc1", "activity change, negative = inhibition": "-11% (inactive)"}, {"smiles": "Cc1cc(/C=C2\\C=Cc3ccccc32)ccc1N(C)C", "Potency": "8.49 µM (active)"}, {"smiles": "Oc1c(C(c2cccs2)N2CCN(c3ccccc3)CC2)sc2ncnn12", "note": "(centres undefined)", "Potency": "19 µM (active)"}, {"smiles": "COc1cccc(C2c3[nH]c4ccccc4c3CCN2Cc2cnn(C)c2)c1", "note": "(centres undefined)", "activity change, negative = inhibition": "-26.5% (inactive)"}, {"smiles": "COc1ccc(Br)cc1CNC(=O)c1ccc2c(c1)N(C)CCS2", "activity change, negative = inhibition": "-24.5% (inactive)"}, {"smiles": "Cc1ccc2cc(NC(=O)CC(CC(=O)O)c3ccccc3)ccc2n1", "note": "(centres undefined)", "Potency": "15.1 µM (active)"}, {"smiles": "C=C(C)COc1ccc(-c2nc(N)nc(C)c2-c2ccc(OC)cc2)c(O)c1", "Potency": "6.01 µM (active)"}, {"smiles": "O=C(/C=C/c1ccco1)Nc1ccccc1N1CCCC1", "activity change, negative = inhibition": "-24.3% (inactive)"}, {"smiles": "CN(C)c1ccc(-c2ccnc3c2CC(C)(C(=O)Nc2ccc(Cl)c(C(F)(F)F)c2)O3)cc1", "note": "(centres undefined)", "activity change, negative = inhibition": "-29.7% (inactive)"}, {"smiles": "Cc1ccc(NC(=O)c2[nH]cnc2C(=O)NN)cc1", "Potency": "15.1 µM (active)"}, {"smiles": "O=C(Nc1nc(-c2ccccn2)cs1)C1CC(=O)N(c2ccc3c(c2)OCCO3)C1", "note": "(centres undefined)", "Potency": "6.01 µM (active)"}, {"smiles": "Nc1ccc2nc3c(=O)[nH]c(=S)[nH]c3nc2c1", "Potency": "3.79 µM (active)"}, {"smiles": "O=C(Nc1nc2ccc(F)cc2s1)C1=NN(c2ccccc2)C(=O)CC1", "activity change, negative = inhibition": "-3.84% (inactive)"}, {"smiles": "COc1ccc(CC(=O)Nc2cccc(Cl)c2C)cc1S(=O)(=O)N1CCOCC1", "activity change, negative = inhibition": "-0.0315% (inactive)"}, {"smiles": "Cc1cc(Br)c(NC(=O)c2ccccc2[N+](=O)[O-])cc1C", "activity change, negative = inhibition": "0.85% (inactive)"}, {"smiles": "CCc1nc2ccc(C(=O)NCCOc3ccc(OC)cc3)cn2c1N(CCC(C)C)CCN(C)C", "activity change, negative = inhibition": "-15% (inactive)"}, {"smiles": "Cc1cc(/C=C2\\C(=N)N3N=C(CC(=O)N4CCOCC4)SC3=NC2=O)c(C)n1Cc1ccccc1", "activity change, negative = inhibition": "-9.67% (inactive)"}, {"smiles": "Cn1c(=O)c2c(ncn2CC(=O)Nc2cccc(S(=O)(=O)Nc3ccccc3F)c2)n(C)c1=O", "Potency": "8.49 µM (active)"}]}]}
